In the library only some 21% were active in any assay of this set; here they are far more common.
D3 antag – D3 dopamine receptor (human) antagonism; D3R cells, DiscoveRx beta-arrestin luminescence, antagonist mode; active compounds read low; max response, negative = inhibition, %; 2.5% of 360,000 active; AID 652054; in the data active means max response below about -50%; inconclusive means no clear call, values can overlap the other calls
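Cells plated overnight at 1500 cells/well, then exposed to library compounds with dopamine controls for 90 minutes at 37 degrees C. DiscoveRx reagent added for 30–60 minutes at room temperature; luminescence read, quantitative HTS format.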
IL-1B inflam inh – inflammasome signaling inhibition, IL-1 beta readout. THP-1 LPS/ATP IL-1B secretion, AlphaLISA, 16 h; active compounds read low. activity change, % at 57.5 µM. 4.7% of 360,000 active. AID 743279; in the data active means activity change below about -50%; inconclusive means mostly about -30% to -49%
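THP-1 cells pretreated 1 hr with compounds (up to 57.5 uM final), then stimulated with LPS (250 ng/mL final) plus ATP (1.25 mM final); secreted IL-1B measured by AlphaLISA after 16 hr, decreased signal indicating inhibition.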
D3 ag – agonists of human D3 dopamine receptor; 0.58% of 410,000 active; max activation, %; D3R DiscoveRx beta-arrestin cells, luminescence, 90 min; in the data active means max activation above about 30%
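Cells at 1500/well, incubated overnight, then treated with pinned compounds (dopamine as control) for 90 min at 37 degrees C. DiscoveRx reagent added for 30 - 60 minutes at room temperature; luminescence read.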
DT40 TDP1 no CPT – qHTS for Inhibitors of human tyrosyl-DNA phosphodiesterase 1 (TDP1): qHTS in cells in absence of CPT; DT40 Tdp1-/- hTDP1 cells, no CPT, ATP luminescence, 48 h; Potency, µM (series often up to 46.2 µM), usual class: inhibitors; 15% of 420,000 active; AID 686978, 2013; further: nearly all actives have a fitted effect of over 55% in size
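Stably hTDP1-transfected Tdp1-null chicken DT40 cells were treated with library compounds minus camptothecin and grown for at least 48 hr at 37 °C, after which cellular ATP was quantified by luminescence.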
DT40 TDP1 CPT – growth inhibition of DT40 Tdp1-/-;hTDP1 cells with camptothecin (screen for TDP1 inhibitors). chicken DT40 Tdp1-/-;hTDP1 cells + 20 nM CPT, ATP luminescence, 48 h. Potency, µM (titrated, usually from 46.2 µM), most hits filed as inhibitors. 12% of 420,000 active; further: nearly all actives have a fitted effect of over 55% in size
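Chicken DT40 Tdp1-/- cells complemented with human TDP1, 400 cells/well, exposed to compounds plus 20 nM camptothecin for at least 48 h at 37 C; viability read as ATP content by CellTiter-Glo luminescence.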
ClpP mod – qHTS Assay for Activators of ClpP | ATP-dependent Clp protease proteolytic subunit (Bacillus subtilis (strain 168)), P80244 | purified B. subtilis ClpP, FRET peptide cleavage, 20 min | Potency, µM (top dose mostly 57.5 µM) | 1.9% of 340,000 active | AID 651965, 2013; active means well fitted falling curve with a large enough effect; inconclusive means small, poorly fitted or top-dose-only effect; inactive means no such curve, though single readings can be large or run the other way; further: the source files actives as falling curves though it sought activators and does not explain the sign; nearly all actives have a fitted effect of over 65% in size
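ClpP 10 microg/mL final, pH 8 Tris/KCl buffer with BSA, glycerol, Tween-20; compound pinned in; FRET-FV substrate; RT 20 min; Ex320/Em430; ΔFRET vs ADEP 5.8 microM, DMSO, no enzyme.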
A number is an active result; – = inactive; ? = inconclusive; · = no result given; [ ] = dose if it differs, or a comment. Unless noted, the call rests on the fitted dose curve; in most records, active means well fitted inhibition curve with a large enough effect; inconclusive means small, poorly fitted or top-dose-only effect; inactive means flat fitted curve, though single readings scatter.

SMILES	D3 antag	IL-1B inflam inh	D3 ag	DT40 TDP1 no CPT	DT40 TDP1 CPT	ClpP mod
CC(=O)Nc1ccc(CN(C)c2c(C)nc3ccc(C(=O)N(C)Cc4ccco4)cn23)cc1	–	–	–	?	16.4µM	–
CCCCn1c(N)c(N(CCC(C)C)C(=O)COC(=O)c2ccc3ccccc3c2)c(=O)[nH]c1=O	–	–	–	?	?	·
Cc1ccc(C(=O)NNC(=O)c2ccc3ccccc3c2)cc1	–	–	–	?	–	–
O=C(Cc1cccc(NC(=O)C2CCN(C(=O)C3CC3)CC2)c1)Nc1cccc(C(=O)N2CCCCC2)c1	–	–	–	–	–	–
Cn1nc(-c2ccccc2F)c2cc(C(=O)NCc3ccc(Cl)cc3)sc21	·	·	–	16µM	?	–
CC(=O)c1cccc(NC(=O)C(C)OC(=O)c2cccc(S(=O)(=O)N3CCN(C)CC3)c2)c1 (stereo not drawn)	–	–	–	–	–	–
COc1ccccc1-n1cc([C@@H]2C[C@H]3CN(c4ccccc4)C(=O)[C@]34CCCN24)cn1	–	-78	–	–	–	·
Fc1ccc(CNC(=S)Nc2ccc(Cl)cc2)cc1	–	–	–	?	?	–
Cc1cc(C(=O)N2CCN(c3cccc(C)c3C)CC2)c2c(C)nn(-c3ccccc3)c2n1	·	·	–	7.3µM	?	?
COc1ccc2c(c1)C(O)C(CO)C(C(=O)O)C2 (stereo not drawn)	–	–	–	–	–	–
CCSc1ccc(C(=O)Nc2cccc(C)n2)cc1[N+](=O)[O-]	–	–	–	?	–	–
COc1ccc(-c2oc3cccnc3c2C#CC2(O)CCCCC2)cc1	–	-56	–	23µM	?	–
COC(=O)Cn1cnc2c(cnn2-c2ccc(C)cc2)c1=O	–	–	–	–	–	–
COc1ccccc1CNC(=O)c1cc2c(-c3ccc(Cl)cc3)nn(C)c2s1	·	·	–	?	?	?
CCS(=O)(=O)c1ccc(-c2csc(-c3ccccc3Cl)n2)c(Cl)c1Cl	–	–	–	23.1µM	?	–
COCCNc1oc(/C=C/c2ccccc2OC)nc1S(=O)(=O)c1ccccc1	?	–	–	?	?	–
COc1cccc(-c2ccc(NC(=O)C3CCCN(CCCn4cccn4)C3)cc2)c1 (stereo not drawn)	–	–	–	?	?	–
Cn1c(CO)cnc1-c1ccccc1	–	–	–	–	–	–
Oc1[nH]c2ccccc2c1N=Nc1nc(Nc2ccccc2)nc(N2CCOCC2)n1	–	?	–	1.8µM	–	–
Cc1cccc(C(=O)Nc2cc(NC(=O)c3cccs3)ccc2C)c1	–	–	–	?	?	–
CC1CC(C)CN(Cc2nc(N)nc(Nc3ccc4ccccc4c3)n2)C1 (stereo not drawn)	?	?	–	20.6µM	23.1µM	–
COc1cccc(-c2cnc3c(NC(C)=O)cc(-c4ccccc4OC)cn23)c1	–	–	–	16µM	18µM	–
Cc1ccn2c(NC3CCCCC3)c(-c3ccc(SC4CCCCC4)cc3)nc2c1	–	–	–	23µM	?	–
O=C(Nc1ccccc1N1CCOCC1)c1ccc2ccccc2n1	–	–	–	16.4µM	?	–
NC(=O)c1cc(-c2ccccc2)sc1NC(=O)CN1CCCCC1	–	-51	–	23µM	21µM	·
SMILES	D3 antag	IL-1B inflam inh	D3 ag	DT40 TDP1 no CPT	DT40 TDP1 CPT	ClpP mod
CC1(C)CC(=O)C(C=Nc2cccnc2)=C(O)C1	–	–	–	–	–	–
CCN(CC)CCn1c2c(c(SCC(=O)Nc3cccc4ccccc34)nc1=O)CCC2	–	-90	–	?	–	–
COc1cc(Cl)c(NC(=O)CN2C(=O)c3cccnc3Sc3ccccc32)c(OC)c1	·	·	–	?	–	–
Cc1ccc(Cc2c(-c3cccc(Cl)c3)nc3ccc(Br)cn23)cc1	–	–	–	?	–	–
S=C(NCc1ccco1)N1CCN(Cc2ccc(Cl)cc2Cl)CC1	–	?	–	23µM	?	–
CCOCCCn1c(=N)c(S(=O)(=O)c2ccccc2)cc2c(=O)n3cc(C)ccc3nc21	–	–	–	16µM	?	–
COC(=O)c1c(NC(=O)CN2C(=O)NC3(CCCCC3C)C2=O)sc2c1CCC2 (stereo not drawn)	–	-52	–	?	?	–
Cc1ccc(C2Nc3ccc4ccccc4c3C3=C2C(=O)CC(C)(C)C3)o1 (stereo not drawn)	–	-52	–	?	?	14µM
CCC(C)/C=C/C1=CC2=C(Cl)C(=O)C3(C)OC(=O)C(C(=O)C(C)C(C)O)C3C2=CO1 (stereo not drawn)	–	–	–	18µM	12µM	22µM
CN(C)c1nc(NCc2ccccc2)nc(N/N=C/c2cccc(Br)c2)n1	–	–	–	7.3µM	5.8µM	·
COc1ccccc1-c1cc(NC(C)=O)c2ncc(-c3ccccc3)n2c1	–	–	–	9.2µM	21µM	–
COc1ccccc1C(=O)N/C(=C\c1ccc(Br)cc1)C(=O)NCC(=O)O	–	–	–	–	–	–
COC(=O)c1cccc(NC(=O)Nc2ccccc2OC)c1	–	–	–	?	?	·
COc1ccc(/C=N/NC(=O)c2ccco2)cc1OCc1ccccc1	–	–	–	?	–	–
O=C(Cc1ccccc1)Nc1cccc(N2C(=O)C=CC2=O)c1	–	-67	–	4.6µM	5.2µM	14µM
CCOCCn1c(=O)c2c(nc3n2CCN3c2ccc(C)c(C)c2)n(C)c1=O	·	·	–	–	–	–
CNC(=O)c1ccc(CSc2nc3ccncc3n2Cc2ccc(C)cc2)cc1	·	·	–	?	?	–
CC(=O)N(c1ccccc1)c1ccccc1[N+](=O)[O-]	–	–	–	26µM	?	–
CCN(CC(=O)Nc1c(F)cccc1F)C(=O)CNC(=O)c1ccc(C)s1	?	–	–	–	–	–
CN(C)C(CNC(=S)Nc1ccccc1Cl)c1cccnc1 (stereo not drawn)	–	–	–	–	–	·
C[C@H](CO)N1C[C@H](C)[C@@H](CN(C)S(=O)(=O)c2ccc(F)cc2)Oc2c(NC(=O)c3ccncc3)cccc2C1=O	–	–	–	–	–	–

Bioassay records: PubChem BioAssay, National Center for Advancing Translational Sciences (NCATS)
